Active and inactive are the calls of the source. Calls come from the whole dose curve; as a rule, active = well fitted curve in the direction sought with a large enough effect in the repeat runs; inconclusive = weak or mixed curves; inactive = flat fitted curve, though single readings scatter.
% is set by controls: 0 for no effect and ±100 for the full control effect.

The experiment in a line: qHTS assay to test for compound auto fluorescence at 535 nm (green) in HEK293 cell free culture (AID 720682). To be noted: cell-free medium, green autofluorescence 485/535 nm, stronger effect = higher value; series mostly up to 91.3 µM. The text has this:
U.S. Tox21 Program National Center for Advancing Translational Sciences [NCATS] NIH Chemical Genomics Center [NCGC] U.S. Environmental Protection Agency [EPA] National Institutes of Environmental Health Sciences [NIEHS] National Toxicology Program [NTP] U.S. Food and Drug Administration [FDA] Tox21 Assay Overview: Compound auto fluorescence often interferes with screening of the compound library against various biological targets and signaling pathways. Some of these compounds may have fluorophoric properties. Such properties may interfere with the assay outputs resulting in false positives and/or negatives. To decrease such complications and ensure the compound activities are relevant in terms of biological response, the Tox21 10K compound library was screened for auto fluorescence. From the fluorophores used as reporter signals in our screening assays, the auto fluorescence equivalencies of compounds against three fluorophores have been evaluated: Triamterene, Fluorescein and Rose Bengal sodium for blue, green and red fluorescence, respectively. The fluorescence intensities were measured using Excitation/Emission wavelengths at 405/460nm, 485/535nm and 540/590nm for blue, green and red labels, respectively. This assay includes the green fluorescence data.
Tox21 Assay Protocol Summary: 5 uL of culture medium (DMEM containing 10% FBS) per well was dispensed into black wall/clear bottom 1536-well plates using a Multidrop Combi Dispenser (ThermoFisher Scientific, Waltham, MA). After 23 nL compound or DMSO vehicle was transferred into assay plate by a pintool work station (Kalypsys, San Diego, CA), fluorescence intensities in the assay plates were measured by an Envision (PerkinElmer, Shelton, CT) plate reader using three labels for measuring blue, green and red fluorescence at […] 460, 535 and 590nm respectively.
(Quantitative high-throughput screening tests each substance at several concentrations.)
As for `CSc1nc(N=[N+]=[N-])nc(NC(C)C)n1`, the result was inactive.

As to `C[C@H]1CCC[C@H](O)CCCCCc2cc(O)cc(O)c2C(=O)O1`, the compound was classed as inactive.

With `CCN(Cc1ccc(Cl)nc1)/C(=C/[N+](=O)[O-])NC`, the result was inactive.

On to `CC1CN1P(=O)(N1CC1C)N1CC1C` (stereo not given), for which the outcome was inactive.

Regarding `CCCCOC(=O)[C@@H](C)Oc1ccc(Oc2ccc(C#N)cc2F)cc1`, the call was inactive.

For the compound `CNC(=O)Oc1cccc(C(C)C)c1`, the outcome was inactive.

For the compound `CCOC(=O)N(C)C(=O)CSP(=S)(OCC)OCC`, the outcome was inactive.

In the case of `CC(=O)CCc1ccc2c(c1)OCO2`, the result was inactive.

For `CNCC(=O)c1ccc(O)c(O)c1`, the result was inactive.

Regarding `Cc1ncsc1CCCl`, the compound was classed as inactive.

As to `O=C1c2ccccc2C(=O)c2ccccc21`, the compound was classed as inactive.

Regarding `CS(=O)(=O)c1cc(C(F)(F)F)ccc1C(=O)c1cnoc1C1CC1`, the outcome was inactive.

Consider `O=C1CN=C(c2ccccc2)c2cc([N+](=O)[O-])ccc2N1`, for which the compound was called inactive.

Turning to `Fc1ccc(C2(Cn3cncn3)OC2c2ccccc2Cl)cc1` (stereo not given), the compound was called inactive.

Turning to `CC1(C(=O)Nc2ccc(O)c(Cl)c2Cl)CCCCC1`, the call was inactive.

`CCOP(=S)(OCC)SCSP(=S)(OCC)OCC`: the result was inactive.

Take `CCOC(=O)/C=C(C)/C=C/C[C@@H](C)CCCC(C)C`: the outcome was inactive.

`OC(c1ccccc1)(c1ccccc1)C1CCNCC1`: the activity change is 0.0163% [at 18.6 µM] (inactive).

With `O=C(CCN1CC1)OCC(CO)(COC(=O)CCN1CC1)COC(=O)CCN1CC1`, the result was inactive.

With `CCc1cc2c(s1)-n1c(C)nnc1CN=C2c1ccccc1Cl`, the compound was called inactive.

For `O=C(CCCN1CCC(n2c(=O)[nH]c3ccccc32)CC1)c1ccc(F)cc1`, the activity change was -0.0154% [at 18.6 µM] (inactive).

As to `COP(=S)(OC)Oc1ccc(S(N)(=O)=O)cc1`, the result was inactive.

Regarding `Nc1ccccc1Cl`, the call was inactive.

As to `CCC/C(=N\OCC)C1=C(O)CC(CC(C)SCC)CC1=O` (stereo not given), the call was inactive.

Regarding `O=[N+]([O-])c1cc(Cl)c(Cl)c(Cl)c1`, the call was inactive.

For the compound `CCN(CC)C(C)C(=O)c1ccccc1` (stereo not given), the compound was called inactive.

Turning to `ClC(Cl)Br`, the result was inactive.

On to `CCC#N`, for which the compound was called inactive.

On to `O=NN1CCN(N=O)CC1`, for which the compound was classed as inactive.

In the case of `Cc1cc(C)nc(Nc2ccccc2)n1`, the outcome was inactive.

Turning to `CC(COc1ccc(Oc2ccccc2)cc1)Oc1ccccn1` (stereo not given), the outcome was inactive.

Consider `Nc1c(Br)cc([N+](=O)[O-])cc1[N+](=O)[O-]`, for which the compound was classed as inactive.

Turning to `N#CCBr`, the compound was classed as inactive.

Regarding `CCOC(=O)NC(=S)Nc1ccccc1NC(=S)NC(=O)OCC`, the compound was classed as inactive.

`CNC(=O)Oc1c(C(C)(C)C)cc(C)cc1C(C)(C)C`: the result was inactive.

On to `Clc1cccc(N2CCNCC2)c1`, for which the outcome was inactive.

Consider `CNC(=O)Oc1ccccc1C1OCCO1`, for which the outcome was inactive.

As to `CC(N)=S`, the compound was called inactive.

As for `O=C(Nc1ccccc1)N(Cc1ccc(Cl)cc1)C1CCCC1`, the outcome was inactive.

For `COC(=O)c1c(C(F)F)nc(C(F)(F)F)c(C2=NCCS2)c1CC(C)C`, the compound was classed as inactive.

The values above are taken from PubChem BioAssay (Tox21).
